# Experimental data published in PubChem BioAssay AID624298 (National Center for Advancing Translational Sciences (NCATS), 2012).
# Results filed as inconclusive are left out. Where a call stands in place of a potency, no number is given. Calls of active or inactive are those of the source. The call rests on the fitted dose curve; in most records, active means well fitted activation curve with a large enough effect; inconclusive means small, poorly fitted or top-dose-only effect; inactive means no such curve, though single readings can be large or run the other way.
# Experiment: Activators of T cell receptors: Hit Validation;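 further: cytokine measured is secreted IL-2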
# Procedure, shortened: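 Primary human leukocytes incubated 48 hr with anti-CD3 beads plus compound, without co-stimulation. Secreted IL-2 quantified by HTRF (europium cryptate donor, d2 acceptor, 665 nm emission).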
# Potency means the concentration at half of the fitted maximal effect.
row,SMILES,Potency
1,C/C(=N\NC(=O)COc1ccc([N+](=O)[O-])cc1)c1ccco1,inactive
2,CCCn1c(-c2ccccc2)nc2c(=O)n(C)c(=O)[nH]c21,inactive
3,Cn1c(=O)c2c(ncn2CC(O)CO)n(C)c1=O (stereo not given),inactive
4,COc1ccccc1N1CCN(C(=O)C2CCN(S(=O)(=O)c3ccccc3F)CC2)CC1,inactive
5,N#Cc1ccc(CN2CCN(C(=O)c3ccc(S(=O)(=O)NCc4ccco4)cc3)CC2)cc1,inactive
6,Oc1ccc(/C=N\Nc2nncc(-c3ccccc3)n2)cc1,inactive
7,CC1(C)Cc2cccc(OCC(=O)NCc3ccc(F)cc3)c2O1,inactive
8,COc1ccc(C(=O)/C=C(\C)Nc2ccc(NC(C)=O)cc2)cc1,inactive
9,CCN(CC(=O)Nc1c(F)cccc1F)C(=O)C1CCN(S(=O)(=O)c2ccccc2C(=O)OC)CC1,inactive
10,COc1cc(C)c(NC(=S)NCCCN2CCOCC2)cc1OC,inactive
11,COc1cc(/C=C/C(=O)O)cc(OC)c1OC,inactive
12,COc1cccc(CNC(=O)c2ccc(Cl)c(S(=O)(=O)N3CCOCC3)c2)c1,inactive
13,CN(C)c1ccc(C=c2c3ccccc3n3c2c2ccccc2[n+]3C)cc1,560 nM (active)
14,CCOC(=O)c1ncn2c1[C@@H]1CCNC1C(=O)c1cc(OC)ccc1-2 (stereo not given in full),inactive
15,O=C(OCc1cc(=O)n2cc(Br)ccc2n1)C1COc2ccccc2O1 (stereo not given),inactive
16,COc1cccc(-n2c(SCC(=O)NC3CCS(=O)(=O)C3)nc3ccccc3c2=O)c1 (stereo not given),inactive
17,COc1ccc(S(=O)(=O)Nc2ccc3cn[nH]c3c2)cc1[N+](=O)[O-],inactive
18,COc1ccc(C(=O)Nc2cccc(NC(C)=O)c2)cc1OC,inactive
19,COc1ccc(CN2CCN(C(=O)c3cc(C4CC4)nn3-c3ccccc3)CC2)cc1F,inactive
20,COc1cc2c(cc1O)CCN(C(=O)CSc1nncn1C)[C@@H]2C,inactive

row,SMILES,Potency
1,CN(C)c1ccc(N/C(N)=N/c2nc(C(F)(F)F)cc(C(F)(F)F)n2)cc1,inactive
2,CC(=O)Nc1nnc(S(N)(=O)=O)s1,inactive
3,N#Cc1ccccc1Sc1ccccc1C(=O)OCC(=O)NC12CC3CC(CC(C3)C1)C2,inactive
4,CC1CCCC(C)N1C(=O)COC(=O)C12CC3CC(CC(Cl)(C3)C1)C2 (stereo not given),inactive
5,CN(CC(=O)NCC(=O)Nc1ccc(F)cc1)C1CCS(=O)(=O)C1 (stereo not given),inactive
6,Cc1cccc(NC(=O)c2sc3nc(N)c(C#N)cc3c2N)c1,inactive
7,Cc1ccc(C(=O)NNC(=O)COC(=O)COc2ccccc2C#N)cc1,inactive
8,O=C1c2ccccc2C(=O)N1CCCC(=O)N1CCCc2ccccc21,inactive
9,COc1ccccc1C(=O)NCCC(=O)N1CCN(S(=O)(=O)c2cccc(Cl)c2)CC1,inactive
10,CCN1CNC(=S)N(Cc2ccccc2)C1,inactive
11,CC(NC(=S)NCCN1CCOCC1)C12CC3CC(CC(C3)C1)C2 (stereo not given),inactive
12,Cc1[nH]c2ccccc2c1C(=O)CSc1nnc(C2CC2)o1,inactive
13,CC(C)c1nnc(SCC(=O)N2CCOCC2)n1C,inactive
14,COc1ccc(N(C)S(=O)(=O)c2cccc(C(=O)N3CCN(Cc4ccc5c(c4)OCO5)CC3)c2)cc1,inactive
15,CCN(CC(=O)Nc1ccccc1C(F)(F)F)C(=O)c1ccccc1Sc1ccccc1C#N,inactive
16,Oc1ccccc1CN1CCCC(N2CCN(c3cccc(C(F)(F)F)c3)CC2)C1 (stereo not given),inactive
17,O=S(=O)(c1ccc(=S)[nH]c1)N1CCCCCC1,inactive
18,COc1ccccc1CNC(=O)CSc1ccc(Br)cc1,inactive
19,CCn1nnnc1NC(=O)c1ccc2ccccc2c1,inactive
20,Cc1cc(C)c(-c2csc(NC(=O)C3=NN(c4ccccc4)C(=O)CC3)n2)c(C)c1,inactive

row,SMILES,Potency
1,COc1ccc(NC(=O)C(c2ccccn2)N(C(C)=O)c2ccc(C)cc2)cc1 (stereo not given),inactive
2,CN(C)CCC[C@]1(c2ccc(F)cc2)OCc2cc(C#N)ccc21,inactive
3,Cc1cc(NC(=O)CN2C(=O)NC(CC(C)C)C2=O)ccc1Br (stereo not given),inactive
4,Cc1cc(=O)[nH]c(N/N=C/c2cccs2)n1,inactive
5,COc1ccc(Cl)cc1NC(=O)CN(C)C(=O)c1cn2ccccc2n1,inactive
6,CCN(CC)c1ccc2nc3ccccc3[n+](CC)c2c1,4990 nM (active)
7,CC(C)(C)CC(=O)N1CCN(c2ccc(S(=O)(=O)N3CCOCC3)cc2[N+](=O)[O-])CC1,inactive
8,Cc1ccc(C(=O)OCC(=O)NCc2ccco2)cc1C,inactive
9,COc1ccc(Cl)cc1NC(=O)CN1C(=O)NC(C)(Cc2ccc(OC)c(OC)c2)C1=O (stereo not given),inactive
10,Cc1cc(OCC(=O)OCC(=O)NCC2CCCO2)ccc1Cl (stereo not given),inactive
11,c1ccc(Sc2ccccn2)cc1,inactive
12,Cc1n[nH]c(C)c1S(=O)(=O)N1CCCC(C(=O)Nc2nccs2)C1 (stereo not given),inactive
13,COc1cc(C(=O)Nc2ccn(C)n2)ccc1OC(F)F,inactive
14,CSCCC(NC(=O)c1ccco1)C(=O)NCC1CCCO1 (stereo not given),inactive
15,COc1ccc(CNC(=O)C[C@H]2C[C@H](C(=O)N3CCCCC3)[C@@]3(C)c4[nH]c5cc(-c6ccco6)ccc5c4CCN3C2=O)cc1OC,inactive
16,N#Cc1ccc(CN2CCN(C(=O)c3cc(Cl)c4c(c3)OCCO4)CC2)cc1,inactive
17,COc1ccc(OC)c(NC(=O)COC(=O)c2ccc(OC)c(S(=O)(=O)N3CCOCC3)c2)c1,inactive
18,CN(C)c1ccc(NC(=O)COC(=O)CNC(=O)c2cccs2)cc1,inactive
19,CCOC(=O)C1CCN(C(=O)c2cccc(S(=O)(=O)N3CCc4ccccc43)c2)CC1,inactive
20,CSCc1c(C(=O)OCC(=O)NC2CCCCC2)oc2ccccc12,inactive
